From PubChem
Hits are enriched below; roughly 6.8% of the tested compounds scored in any of these assays.
C diff growth: C. difficile growth inhibition; Clostridium difficile clinical isolate growth, OD600, 24 h; active compounds read low; growth activity, negative = inhibition, % at 16 µg/mL (by protocol); 0.25% of 86,000 active; AID 1259249;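 active = mean growth activity at or below -80% and every replicate also at or below -80%; inconclusive = mean at or below -80% but some replicate above -80%; inactive = mean growth activity above -80%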;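 also: 0% = DMSO wells and -100% = levofloxacin 16 µg/mL wells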
Pf Dd2 growth: blocks growth of Plasmodium falciparum Dd2 parasites. P. falciparum Dd2 growth, SYBR Green, 72 h; active compounds read low. activity change, % at 10 µM. AID 1159554. 2.3% of 94,000 active; in the data active = activity change below about -80%; inconclusive = no clear call, values can overlap the other calls
T cruzi growth-1: T. cruzi proliferation inhibition; T. cruzi beta-gal in NIH3T3, GalScreen luminescence, 90 h; inhibition, % at 8.34 µM; 5.9% of 77,000 active;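 active = mean inhibition above about 93%, with at least 55% of replicates each passing it, limit read from the data, passing the limit was not always enough; inconclusive = only one of those two conditions holds; inactive = neither condition holds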
T cruzi growth-2: Trypanosoma cruzi proliferation inhibition; T. cruzi beta-gal in NIH3T3, GalScreen luminescence, 90 h; 72% of 5,600 active; shares compounds with T cruzi growth-1; inhibition, % at 8.35 µM;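 active = mean replicate inhibition above about 95% and at least 55% of replicates individually reaching it, limit read from the data; inconclusive = only one of the two criteria is met; inactive = neither criterion is met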
T cruzi growth-3: inhibitors of T. cruzi proliferation; shares compounds with T cruzi growth-1; T. cruzi beta-gal in NIH3T3, GalScreen luminescence, 90 h; inhibition, % at 2.09 µM; 21% of 5,600 active; AID 651740;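 active = mean inhibition above about 95%, with at least 55% of replicates also reaching it, limit read from the data; inconclusive = meets just one of the two conditions; inactive = meets neither condition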;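 also: plate controls were neutral control median for no effect and positive control median for full effect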
NIH3T3 tox: NIH/3T3 (mouse) viability loss. shares compounds with T cruzi growth-1. NIH/3T3 viability, CellTiter-Glo ATP luminescence, 90 h. cytotoxicity (signal decrease), % at 8.35 µM. 14% of 5,600 active;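 active = mean signal decrease across replicates above about 35% based on untreated-well scatter, with enough replicates individually passing, limit read from the data; inconclusive = no rule stated though some were filed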;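 also: 0% = median of neutral control wells and 100% = median of positive control wells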
3T3 cytotox 2: kills mouse NIH/3T3 fibroblasts; NIH/3T3 viability, CellTiter-Glo ATP luminescence, 90 h; inhibition, % at 24.9 µM; AID 651744; 56% of 5,600 active; shares compounds with T cruzi growth-1;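 active = mean loss of cell viability signal at or above a set limit, and enough replicates individually reaching it; inconclusive = meets only the mean limit or only the replicate share; inactive = meets neither condition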;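 also: 0% = median of neutral control wells and 100% = median of positive control wells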
An asterisk follows results filed as active; ? = inconclusive; / = no result shown.

SMILES | C diff growth | Pf Dd2 growth | T cruzi growth-1 | T cruzi growth-2 | T cruzi growth-3 | NIH3T3 tox | 3T3 cytotox 2
O=C(Nc1ccc(C(F)(F)F)cc1)Nc1ccc2c(c1)[C@H]1C[C@@H](CC(=O)N3CCc4ccccc4C3)O[C@@H](CO)[C@H]1O2 | 4 | -67 | 93 | / | / | / | /
CCNC(=O)C[C@@H]1C=C[C@@H](NC(=O)C2CCC2)[C@@H](CO)O1 | -3 | / | / | / | / | / | /
CC(C)CC#Cc1cnc2c(c1)C(=O)N([C@H](C)CO)C[C@@H](C)[C@@H](CN(C)S(C)(=O)=O)O2 | -2 | 10 | 39 | / | / | / | /
C[C@@H]1CCCCO[C@H](CN(C)C(=O)C2CCCCC2)[C@H](C)CN([C@@H](C)CO)C(=O)c2cc(NC(=O)Nc3ccc(C(F)(F)F)cc3)ccc2O1 | 13 | -59 | 118* | 98* | 118* | -18 | -2
COc1cccc(S(=O)(=O)N[C@@H]2CC[C@H](CC(=O)NCc3ccccc3)O[C@@H]2CO)c1 | 2 | -5 | 9 | / | / | / | /
CN1C(=O)c2cc(NC(=O)C3CCOCC3)ccc2OC[C@H]2O[C@@H](CC(=O)NC3CCCC3)CC[C@H]21 | 10 | 16 | 35 | / | / | / | /
COCC(=O)N1C[C@H](C)[C@H](OC)CN(C)C(=O)c2ccc(NC(=O)c3cc(C)on3)cc2OC[C@H]1C | / | -13 | -13 | / | / | / | /
CCCNC(=O)N(C)C[C@@H]1Oc2cc(-c3cncnc3)ccc2S(=O)(=O)N([C@@H](C)CO)C[C@@H]1C | 0 | -16 | / | / | / | / | /
COc1cccc(-c2ccc3c(c2)O[C@@H](CN(C)Cc2cccnc2)[C@@H](C)CN([C@H](C)CO)S3(=O)=O)c1 | -1 | -26 | 91 | / | / | / | /
C[C@@H]1CN([C@H](C)CO)C(=O)c2cc(NS(=O)(=O)c3cccs3)ccc2O[C@@H]1CN(C)S(=O)(=O)c1ccccc1 | -10 | 18 | 26 | / | / | / | /
CCCN(C)C[C@H]1Oc2cc(C#Cc3ccccc3)ccc2S(=O)(=O)N([C@@H](C)CO)C[C@H]1C | 0 | -59 | 60 | / | / | / | /
C[C@@H]1CN([C@H](C)CO)S(=O)(=O)c2ccc(-c3ccncc3)cc2O[C@@H]1CN(C)C(=O)c1cccc(F)c1 | 2 | -21 | 104* | 89 | 54 | 9 | 55*
COc1ccc(C#Cc2ccc([C@@H]3[C@@H](CO)N4CCCCN(C(=O)Nc5ccccc5F)C[C@@H]34)cc2)cc1 | -4 | -91* | 127* | 99* | 114* | -42 | 51*
C[C@@H]1CCCCO[C@H](CN(C)C(=O)CCC(F)(F)F)[C@@H](C)CN([C@H](C)CO)C(=O)c2cc(NS(=O)(=O)c3ccc(Cl)cc3)ccc2O1 | -14 | -22 | 88 | / | / | / | /
O=C1CNC[C@@H]2[C@H](c3ccc(C4=CCCC4)cc3)[C@@H](CO)N12 | 1 | -2 | / | / | / | / | /
CC(C)C#Cc1ccc2c(c1)O[C@H](CN(C)C(=O)c1cccc(F)c1)[C@@H](C)CN([C@H](C)CO)S2(=O)=O | 20 | -60 | ? | 106* | 71 | 13 | ?
Cc1ccc(S(=O)(=O)Nc2ccc3c(c2)C(=O)N([C@H](C)CO)C[C@@H](C)[C@@H](CN(C)CC2CCCCC2)OCCCC[C@@H](C)O3)cc1 | 9 | -65 | ? | 100* | 101* | 46* | 104*
N#Cc1cccc(-c2ccc3c(c2)[C@@H]2[C@@H](CCN2Cc2cncnc2)[C@H](CO)N3)c1 | -10 | -78 | 112* | 115* | 81 | 6 | 40*
C[C@H](CO)N1C[C@H](C)[C@@H](CN(C)C)Oc2c(NC(=O)c3cnccn3)cccc2C1=O | -3 | 20 | / | / | / | / | /
O=C(C[C@@H]1C=C[C@@H](NS(=O)(=O)c2ccccc2)[C@@H](CO)O1)NCc1ccncn1 | 2 | -1 | 27 | / | / | / | /
CN(C)CC#Cc1ccc([C@H]2[C@@H](CO)N3CCCCN(C(=O)C4CC4)C[C@@H]23)cc1 | 2 | 14 | 49 | / | / | / | /
O=C(C[C@@H]1CC[C@H]2[C@@H](COC[C@H](O)CN2C(=O)Nc2cccc(Cl)c2)O1)NCC1CCCCC1 | 2 | 0 | 18 | / | / | / | /
C[C@@H]1CN([C@@H](C)CO)C(=O)c2cc(C#CC(C)(C)O)cnc2O[C@@H]1CN(C)Cc1cccc(F)c1 | 1 | 28 | / | / | / | / | /
C[C@H](CO)N1C[C@H](C)[C@@H](CN(C)Cc2ccc(C(F)(F)F)cc2)Oc2ccc(NC(=O)Cc3cn(C)c4ccccc34)cc2CC1=O | 10 | -21 | 87 | / | / | / | /
COc1ccc2c3c([nH]c2c1)[C@@H](CO)NCC31CCN(C(=O)C2CCCC2)CC1 | 9 | -26 | / | / | / | / | /
SMILES | C diff growth | Pf Dd2 growth | T cruzi growth-1 | T cruzi growth-2 | T cruzi growth-3 | NIH3T3 tox | 3T3 cytotox 2
CC(C)CC#Cc1ccc2c(c1)O[C@@H](CN(C)Cc1ccccc1F)[C@H](C)CN([C@@H](C)CO)S2(=O)=O | / | -68 | 56 | / | / | / | /
CCCC(=O)Nc1ccc2c(c1)C(=O)N(C)[C@@H]1CC[C@@H](CC(=O)NCc3cccc(F)c3)O[C@@H]1CO2 | / | 5 | -17 | / | / | / | /
Cc1ccccc1S(=O)(=O)N1CC[C@H]2[C@H](CO)Nc3ccc(-c4ccccc4F)cc3[C@H]21 | 3 | -7 | 109* | 99* | 31 | 43* | 103*
Cc1ccc(-c2ccc3c(c2)O[C@H](CN(C)C(=O)C2CCCCC2)[C@H](C)CN([C@H](C)CO)S3(=O)=O)cc1 | / | -29 | 121* | 96* | ? | 29 | 105*
C[C@@H]1CN([C@H](C)CO)C(=O)Cc2cc(NC(=O)Nc3ccc(C(F)(F)F)cc3)ccc2O[C@@H]1CN(C)Cc1ccc(C(=O)Nc2ccccc2N)cc1 | 23 | -14 | ? | 100* | 106* | 55* | 97*
C/C=C/c1ccc([C@H]2[C@@H](C#N)N(c3ncc(CC)s3)[C@@H]2CO)cc1 | -2 | 20 | 99* | 102* | 67 | -9 | 12
Cc1ccc(S(=O)(=O)N(C)C[C@H]2Oc3cc(-c4cccc(F)c4)ccc3S(=O)(=O)N([C@H](C)CO)C[C@@H]2C)cc1 | 0 | -67 | 126* | 105* | 79 | 36* | 27
C[C@@H]1CN([C@H](C)CO)C(=O)Cc2cc(NC(=O)Cc3cn(C)c4ccccc34)ccc2O[C@H]1CN(C)Cc1ccc2c(c1)OCO2 | -5 | -11 | 72 | / | / | / | /
CCCN1C[C@@H](C)[C@@H](OC)CN(C)C(=O)c2cc(NC(=O)Nc3ccccc3F)ccc2OC[C@@H]1C | / | 7 | 13 | / | / | / | /
CN1c2ccc(-c3cccc(C#N)c3)cc2[C@@H]2[C@@H](CCN2S(=O)(=O)c2ccccc2)[C@H]1CO | 9 | -5 | 97* | 98* | 109* | 52* | 76*
Cc1ccc(S(=O)(=O)Nc2ccc3c(c2)CC(=O)N([C@H](C)CO)C[C@H](C)[C@H](CN(C)C(=O)Nc2ccc(F)cc2)O3)cc1 | -5 | 19 | 6 | / | / | / | /
